Assay [1] in a line: qHTS assay to identify aromatase inhibitors - cell viability counter screen (AID 743084).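 Further: cells stimulated with testosterone during compound exposure; nearly all actives have a fitted effect of over 55% in size.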 Further: potency means the concentration at half of the fitted maximal effect.
For assay [2], the target named is Aryl hydrocarbon receptor (Homo sapiens) (UniProt P35869). The assay is described as follows: qHTS assay to identify small molecule that activate the aryl hydrocarbon receptor (AhR) signaling pathway (AID 743085). Further: nearly all actives have a fitted effect of over 15% in size. Further: potency means the concentration at half of the fitted maximal effect.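 On activation: HG2L7.5c1 human HepG2 liver cells with stably integrated DRE-driven firefly reporter; series mostly up to about 70 µM.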 Put shortly: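 Luminescence read-out: ONE-Glo reagent, 30 min at room temperature, in HG2L7.5c1 HepG2 reporter cells treated 24 h at 37C. Viability was measured beforehand by CellTiter-Fluor fluorescence after 30 min at 37C.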
Chain of Aryl hydrocarbon receptor (Homo sapiens) (P35869 whole entry, looked up): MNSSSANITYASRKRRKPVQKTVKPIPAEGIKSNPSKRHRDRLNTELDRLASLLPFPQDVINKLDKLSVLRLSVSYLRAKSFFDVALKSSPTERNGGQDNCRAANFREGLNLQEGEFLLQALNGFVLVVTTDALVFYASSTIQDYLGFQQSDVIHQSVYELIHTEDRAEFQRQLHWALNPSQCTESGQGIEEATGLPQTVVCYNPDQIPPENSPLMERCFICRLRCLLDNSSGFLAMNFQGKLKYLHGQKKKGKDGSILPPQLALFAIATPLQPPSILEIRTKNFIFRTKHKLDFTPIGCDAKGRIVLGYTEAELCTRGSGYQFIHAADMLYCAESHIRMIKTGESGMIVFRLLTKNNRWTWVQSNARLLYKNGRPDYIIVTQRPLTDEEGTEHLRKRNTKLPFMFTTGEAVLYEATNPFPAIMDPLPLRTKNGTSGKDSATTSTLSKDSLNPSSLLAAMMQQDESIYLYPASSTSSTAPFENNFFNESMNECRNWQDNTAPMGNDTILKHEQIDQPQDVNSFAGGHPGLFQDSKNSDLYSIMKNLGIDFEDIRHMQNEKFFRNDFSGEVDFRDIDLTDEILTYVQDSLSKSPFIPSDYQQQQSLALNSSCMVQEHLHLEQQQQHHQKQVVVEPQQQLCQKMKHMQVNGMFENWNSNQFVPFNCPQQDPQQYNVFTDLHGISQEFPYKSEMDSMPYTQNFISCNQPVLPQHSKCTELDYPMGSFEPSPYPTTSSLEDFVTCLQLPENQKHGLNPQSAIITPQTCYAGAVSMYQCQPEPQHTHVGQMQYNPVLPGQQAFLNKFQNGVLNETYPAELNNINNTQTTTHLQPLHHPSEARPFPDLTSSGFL

Assay [3] in a line: qHTS assay to identify small molecule that activate the aryl hydrocarbon receptor (AhR) signaling pathway - cell viability counter screen (AID 743086). Further: nearly all actives have a fitted effect of over 45% in size. Further: potency means the concentration at half of the fitted maximal effect. Put shortly:
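HepG2-AhR-luc (HG2L7.5c1) cells, 4000/well, were preincubated 5 h at 37C, exposed to compound in qHTS format for 24 hr at 37C, then given CellTiter-Fluor for 30 min; viability was read as fluorescence in the reporter wells.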

In assay [4] the target is Peroxisome proliferator-activated receptor gamma (Homo sapiens) (UniProt P37231). The assay is described as follows: qHTS assay to identify small molecule agonists of the peroxisome proliferator-activated receptor gamma (PPARg) signaling pathway (AID 743094; active means well fitted activation curve with a large enough effect in the signal ratio in the repeat runs, not every such curve was filed as active; the % refers to the signal ratio). Put shortly: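 Beta-lactamase FRET fluorescence was the read-out after a 1 h room-temperature substrate step, following 17 h compound treatment at 37C of HEK293H cells expressing a UAS-driven bla reporter responsive to PPARg.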
Chain of Peroxisome proliferator-activated receptor gamma (Homo sapiens) (P37231 whole entry, looked up): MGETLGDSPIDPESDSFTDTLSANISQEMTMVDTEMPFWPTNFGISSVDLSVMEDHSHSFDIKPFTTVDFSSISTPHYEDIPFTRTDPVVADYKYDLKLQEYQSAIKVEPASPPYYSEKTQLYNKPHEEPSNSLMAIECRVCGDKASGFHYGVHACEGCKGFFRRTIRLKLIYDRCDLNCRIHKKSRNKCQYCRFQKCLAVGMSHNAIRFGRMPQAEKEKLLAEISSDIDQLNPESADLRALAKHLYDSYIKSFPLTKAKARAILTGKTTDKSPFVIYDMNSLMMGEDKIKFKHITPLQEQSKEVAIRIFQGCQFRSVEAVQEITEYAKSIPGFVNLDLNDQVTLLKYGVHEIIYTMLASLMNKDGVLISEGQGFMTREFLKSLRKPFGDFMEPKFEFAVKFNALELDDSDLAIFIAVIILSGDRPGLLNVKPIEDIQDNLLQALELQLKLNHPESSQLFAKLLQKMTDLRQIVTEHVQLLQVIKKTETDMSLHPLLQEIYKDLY

The target is the same in assay [5]. The assay is described as follows: qHTS assay to identify small molecule antagonists of the peroxisome proliferator-activated receptor gamma (PPARg) signaling pathway (AID 743191; calls by dose curve; further: nearly all actives have a fitted effect of over 30% in size; further: potency means the concentration at half of the fitted maximal effect). Put shortly: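 GeneBLAzer PPARg UAS-bla HEK293H cells carrying a UAS-driven beta-lactamase reporter were plated at 3000 cells/well, preincubated 5 h at 37C, then given compound for 17 h at 37C; LiveBLAzer B/G FRET substrate was read after 1 h at room temperature.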

The nature of assay [6]: qHTS assay for small molecule agonists of the antioxidant response element (ARE) signaling pathway - cell viability counter screen (AID 743203; calls by dose curve; further: nearly all actives have a fitted effect of over 55% in size; further: potency means the concentration at half of the fitted maximal effect). The essentials:
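HepG2 cells carrying ARE-driven beta-lactamase; 2,000 cells/well; 5 hrs plating; compound pinned from DMSO; 16 hrs 37C/5% CO2; CellTiter-Glo added; 30 min RT; luminescence.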

Assay [7] in a line: qHTS assay for small molecule activators of the heat shock response signaling pathway - cell viability counter screen (AID 743209). Further: nearly all actives have a fitted effect of over 50% in size. Further: potency means the concentration at half of the fitted maximal effect. The essentials: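 Luminescence from CellTiter-Glo, added after the beta-lactamase FRET read, gave the viability signal. Cells were HSE-bla HeLa treated with DMSO-dissolved compounds for 5 h at 37 C following overnight plating.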
A short description of assay [8]: qHTS assay for small molecule activators of the heat shock response signaling pathway (AID 743210; active means well fitted activation curve with a large enough effect in the signal ratio in the repeat runs, with a control signal flat, not every such curve was filed as active; the % refers to the signal ratio;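 further: HeLa cells with beta-lactamase reporter driven by heat shock elements; series mostly up to about 63 µM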). The essentials: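 Reporter gene assay: HeLa cells stably bearing an HSE-bla construct, compound treatment 5 h at 37 C, LiveBLAzer substrate 2.5 h at RT, fluorescence intensity.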
The nature of assay [9]: qHTS assay for small molecule agonists of the antioxidant response element (ARE) signaling pathway (AID 743202; active means well fitted activation curve with a large enough effect in the signal ratio in the repeat runs, not every such curve was filed as active; the % refers to the signal ratio; further: potency means the concentration at half of the fitted maximal effect). Put shortly:
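Compounds delivered in DMSO to ARE-bla HepG2 cells (2,000 cells/well, pre-incubated 5 h) and left 16 h at 37 C. LiveBLAzer B/G FRET substrate then added for 2 h at RT before fluorescence reading.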

Assay [10] is described as follows: qHTS assay to identify small molecule antagonists of the peroxisome proliferator-activated receptor gamma (PPARg) signaling pathway - cell viability counter screen (AID 743194). Further: nearly all actives have a fitted effect of over 55% in size. Further: potency means the concentration at half of the fitted maximal effect. Put shortly: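 PPARg-UAS-bla HEK293H cells were plated, rested 5 h at 37 C, then treated with compounds plus rosiglitazone (50 nM final) for 17 h at 37 C; viability was then read by CellTiter-Glo luminescence after 30 min at room temperature.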

Values joined by “and” are separate entries in the source; they are usually repeats but may differ in a detail not shown here. Identical values can stand only once. Records with an inconclusive call do not appear. A structure can be active in one record and inactive in another. Active and inactive are the calls of the source. Unless noted, the call rests on the fitted dose curve; in most records, active means well fitted curve in the direction sought with a large enough effect in the repeat runs; inconclusive means weak or mixed curves; inactive means no such curve, though single readings can be large; an effect the other way counts as inactive or inconclusive.

Take `CSc1cnc(C)cn1`: the Potency result in [1], in assay [2], in assay [3], in assay [4], in [5] and in assay [6] was “inactive” throughout. Moreover, the Potency entry in [7] and in [8] was “inactive” in each case.
For the molecule `C[C@H]1[C@H]2CC[C@H]3[C@@H]4CC=C5C[C@@H](N(C)C)CC[C@]5(C)[C@H]4CC[C@]23CN1C`, the Potency result in assay [1], in assay [2], in assay [3], in [4], in assay [5] and in assay [9] was “inactive” each time. Also, the Potency result in assay [6] and in [8] was “inactive” in each case.
Turning to `CC(C)(C)CC(C)(C)c1ccc(OCCOCC[N+](C)(C)Cc2ccccc2)cc1`, the Potency in [1] was 23.7 µM (active) and 24.3 µM (active); in assay [3], “inactive and 61.1 µM (active)”; in assay [10] it was 19.5 µM (active) and 29.8 µM (active); in assay [6] it was 21.7 µM (active) and 29.8 µM (active). The Potency entry in assay [2] and in assay [4] was “inactive” throughout.
As to `CCCCCCCCCCC=O`, the Potency result in assay [1], in assay [2], in [3], in assay [4], in [10] and in assay [9] was “inactive” throughout. Further, the Potency entry in assay [6], in assay [7] and in [8] was “inactive” in each case.
Take `Oc1c(Cl)cc(Cl)c2cccnc12`: the Potency entry in assay [1] and in assay [3] was “inactive” throughout. The Potency in assay [2] is 4.73 µM (active).
`CCCC1O[C@@H]2C[C@H]3[C@@H]4CCC5=CC(=O)C=C[C@]5(C)[C@H]4[C@@H](O)C[C@]3(C)[C@]2(C(=O)CO)O1` (some centres not stated): the Potency result in [1] is “inactive and 61.2 µM (active)”; in [9] it was 30.7 µM (active) and 54.5 µM (active). In addition, the Potency entry in assay [2], in assay [3], in assay [4], in [5], in assay [6] and in assay [7] was “inactive” throughout. For the same molecule, in assay [8], the Potency entry is “inactive”.
Regarding `O=C(NO)C1(NS(=O)(=O)c2ccc(Oc3ccc(F)cc3)cc2)CCOCC1`, the Potency result in [1], in assay [2], in assay [3], in assay [4], in assay [5] and in assay [6] was “inactive” throughout. For the same molecule, the Potency result in assay [7] and in [8] was “inactive” throughout.
With `COc1cc(/C=C/C(=O)O[C@H]2CC[C@]34C[C@]35CC[C@]3(C)[C@@H]([C@H](C)CCC=C(C)C)CC[C@@]3(C)[C@@H]5CC[C@H]4C2(C)C)ccc1O`, the Potency result in assay [1], in [2], in [3], in assay [4], in assay [5] and in assay [10] was “inactive” each time. In addition, the Potency entry in assay [6] and in assay [7] was “inactive” throughout.
As to `CC[C@H](c1ccc(O)cc1)[C@@H](CC)c1ccc(O)cc1`, the Potency entry in assay [1], in [2], in [3], in [4] and in [7] was “inactive” in each case. The Potency in assay [5] is 29.8 µM (active); in [9], 4.22 µM (active); in assay [6] it was 54.5 µM (active) and inactive.
Regarding `C/C=C(\C)C(=O)OCc1ccccc1`, the Potency entry in [1], in assay [2], in [3], in [4], in [10] and in assay [9] was “inactive” in each case. Also, in assay [6], the Potency entry is “inactive”.
Turning to `CCCCCOC(=O)CCCC`, the Potency result in assay [1], in assay [2], in assay [3], in assay [4], in assay [5] and in assay [10] was “inactive” each time. The Potency result in assay [9], in assay [6] and in [7] was “inactive” in each case.
For `C[C@]12CCC(=O)C=C1CC[C@@H]1[C@@H]2[C@@H](O)C[C@@]2(C)[C@H]1CC[C@]2(O)C(=O)COC(=O)CCC(=O)O`, the Potency entry in [1], in assay [2], in assay [3], in assay [4], in [10] and in assay [9] was “inactive” throughout. In addition, the Potency result in [6] and in assay [7] was “inactive” each time.
As for `Oc1ccc2c(c1)-c1ccccc1C2`, the Potency entry in assay [1], in [3], in assay [4], in assay [10], in assay [6] and in [7] was “inactive” in each case. Also, the Potency entry in assay [8] was “inactive”. Also, the Potency was 15.4 µM (active) in assay [2] and 4.86 µM (active) in [9].
As to `COc1ccc(-c2ccc3cc(C(=O)O)ccc3c2)cc1C12CC3CC(CC(C3)C1)C2`, the Potency result in assay [1], in assay [2], in assay [3] and in assay [4] was “inactive” in each case. Moreover, the Potency in assay [10] and in assay [6] was 23.7 µM (active) throughout.
Consider `Cc1onc(-c2c(Cl)cccc2Cl)c1C(=O)N[C@@H]1C(=O)N2[C@@H]1SC(C)(C)[C@@H]2C(=O)O`, for which the Potency result in assay [1], in assay [2], in assay [3], in assay [4], in assay [5] and in [6] was “inactive” throughout. The Potency result in assay [7] was “inactive”.
For the molecule `On1ccccc1=S`, the Potency was 0.539 µM (active) in assay [1], 24.3 µM (active) in assay [10], 15.2 µM (active) in assay [9] and 0.153 µM (active) in assay [7]. The Potency result in assay [2], in assay [3] and in assay [6] was “inactive” each time.
Regarding `OCCCCCCCCCCCCBr`, the Potency entry in assay [1], in [2], in assay [3], in assay [4], in [10] and in assay [6] was “inactive” in each case. Besides, in [7], the Potency entry was “inactive”.
On to `NNc1nc(-c2ccc([N+](=O)[O-])cc2)cs1`, for which the Potency is 30.6 µM (active) in [1], 9.69 µM (active) in assay [2], 24.5 µM (active) in assay [10] and 9.69 µM (active) in [9]. The Potency entry in assay [3] is “inactive”.
Turning to `O=C(O)c1ccc(Cl)c(Cl)c1`, the Potency result in assay [1], in assay [2], in [3], in assay [4], in assay [6] and in assay [7] was “inactive” each time. In assay [8], the Potency entry is “inactive”.
On to `OC1(c2ccc(Cl)c(C(F)(F)F)c2)CCN(CCCC(c2ccc(F)cc2)c2ccc(F)cc2)CC1`, for which the Potency is 7.5 µM (active) in assay [1], 21.1 µM (active) in [3], 8.41 µM (active) in assay [10] and 5.96 µM (active) in assay [6]. Besides, in [2], the Potency result was “inactive”.
Turning to `CCCCN1CCCC[C@H]1C(=O)Nc1c(C)cccc1C`, the Potency entry in [1], in [2], in [3], in [4], in [10] and in assay [6] was “inactive” throughout. Besides, the Potency entry in [7] and in assay [8] was “inactive” throughout.
